These sequences were tested on PPARg DBDmut:RXRa IVT, anti-PPARg (DBD mutation: PPARg1 K132A/R137A, NR concentration 270 nM, RXRa partner concentration 90 nM) (assay: PBM binding z-score (relative to random genomic background probes); higher = stronger binding; sequences stand for … in GC…GCGATTGACAGCGTAGAATGAAGG).
In short: (§1)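 Scanned fluorescence from custom Agilent 4×180K protein-binding microarrays was regression-normalized. Binding z-scores use random background probes as reference. Ligand-free nuclear receptor dimers were incubated on the arrays for 1 h and detected with antibodies against each partner (one per run).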

Sequence	PBM binding z-score
TCAGACAGGTGAAGCTAACTCAGGTACGCAGTCG	0.0407
TAGCCTTGGTCATGCGGGCCAGTATAGTGTCGGC	-0.481
GTACCAAGGTGAATAGGTCGTTAATGAGTAGGCG	0.399
GCTTGTAGATCAACGTTAAGAAAGACTAAGCTAA	0.342
TCTTGTAGATCAAAGGGTAAGAAAGCCGAAGCCT	-0.0494
GCTGATAGGTCAACTGATGGTCAGCTAAAGCTCG	-0.33
CATACAGGGTCAGCTAGGGCAGAGTAGGGACGGC	1.4
AGTCAAAGTTCAGGACGATGTAACGTAAAGCACG	0.674
TCTAGTTGGTCACGGTGGTCACACACGACGGGTA	1.54
CCGACTGGGGCAAGGTTGCCATAACGCACAGCCA	-0.344
CCTAGCGGGCCAGGGTCACTCAAGCATTTCGCTT	-1.58
AGAATGAGGTTGTACGTAGATCAGGGAAGAAAGT	0.8
AGAATGAGGTTATACGTACATCAGGGAAGAAAGT	1.28
TGGAGTAGGTTAGGGGCATTCAGAATGGCGTCGA	1.09
CCTACTGGGCCATTCAGAGGCCATTGATCATATG	-0.542
ATATGTAGGTTACGGGTCATTCAGGTTGGTTCGC	5.13
TCGAGTAGGTTAGGGGTATTCAGAATGGCGTCGA	0.429
CCTAGTTCGTCAAGGTCACACACGCTATAGGTAC	1
TCTTTTAGTTGATTAGGGCAACCGAAACAGCGGA	2.77
GCTAGCAGGGCATTTGGGTCACTCAATGACGGGC	0.0662

Sequence	PBM binding z-score
TGAATGAGGTTATAAGATCGGGGAACGTTGCAAA	1.32
CGTCCCAGGTCAGAGAGGTCAGTGAATGCCGAGT	-0.171
CAAACTAGGGCAAAGGTCAAAGTCGAGCCAACCA	3.73
CGAACTAGGTCATTGACGGGACAGTGAATAGTAA	2.44
TCTTGTAGATCAACAGGCGGTTAAGAAAGATCGA	0.508
ACTATTAGGTGACTTAGGGCAACCGATACGACGC	1.48
TCTGCTACGTCAGTTGGTCAGCTAACGAGCTGCC	0.134
CTCGAAAGGTCGTGCTCAAGTGAGTATACCAAAC	1.46
TAGCCTAGGTCATTCAGGGGCCAGGATAGAAAGC	0.258
CCTCGGAGGACAACAGGAGGTGAGAGCTGCCAGA	-1.46
ACAGACAGGTGAGTGAAGGTAATTCAGCTGGACG	0.248
CTACCAAGGTGAACAAGCTCGTTGATTACTATTC	0.852
TAGCCTAGGTAATGCGGGCCAGTATAGTGTCGGC	-0.707
CCTCGGAGGACAAAAGGAGGTCAGAGCTGCCAGA	-1.11
GCTTGTAGAGCAAGGTTAAGAAAGACTAAGCTAA	-0.693
TCATATAGGTAAAAGGAGAAAGTCGGTGTGGTAA	0.507
TCTAGCAGGCCAGAGGTTCACTCAAGAGGTACGG	-1.08
TCGAGTAGGTTCGGGGCATTCAGAATGGCGTCGA	-0.804
TCTATTAGTTGATTAGGGCAACCTAAACAGCGGA	1.37
ATACCAAAGTGATCGTGAGGTCGTTGATACTAAC	0.693

The sequences below were run on PPARg DBDmut IVT, anti-PPARg (DBD mutation: PPARg1 K132A/R137A, NR concentration 270 nM) in the same assay as above.
In short: as §1

Sequence	PBM binding z-score
TCAGACAGGTGAAGCTAACTCAGGTACGCAGTCG	-0.303
TAGCCTTGGTCATGCGGGCCAGTATAGTGTCGGC	-0.0984
GTACCAAGGTGAATAGGTCGTTAATGAGTAGGCG	0.346
GCTTGTAGATCAACGTTAAGAAAGACTAAGCTAA	0.507
TCTTGTAGATCAAAGGGTAAGAAAGCCGAAGCCT	-0.151
GCTGATAGGTCAACTGATGGTCAGCTAAAGCTCG	-0.713
CATACAGGGTCAGCTAGGGCAGAGTAGGGACGGC	-0.307
AGTCAAAGTTCAGGACGATGTAACGTAAAGCACG	0.961
TCTAGTTGGTCACGGTGGTCACACACGACGGGTA	0.923
CCGACTGGGGCAAGGTTGCCATAACGCACAGCCA	-1.02
CCTAGCGGGCCAGGGTCACTCAAGCATTTCGCTT	-1.58
AGAATGAGGTTGTACGTAGATCAGGGAAGAAAGT	0.199
AGAATGAGGTTATACGTACATCAGGGAAGAAAGT	1.19
TGGAGTAGGTTAGGGGCATTCAGAATGGCGTCGA	0.719
CCTACTGGGCCATTCAGAGGCCATTGATCATATG	-0.403
ATATGTAGGTTACGGGTCATTCAGGTTGGTTCGC	4.88
TCGAGTAGGTTAGGGGTATTCAGAATGGCGTCGA	0.6
CCTAGTTCGTCAAGGTCACACACGCTATAGGTAC	1.24
TCTTTTAGTTGATTAGGGCAACCGAAACAGCGGA	2.73
GCTAGCAGGGCATTTGGGTCACTCAATGACGGGC	-0.844

Sequence	PBM binding z-score
TGAATGAGGTTATAAGATCGGGGAACGTTGCAAA	0.272
CGTCCCAGGTCAGAGAGGTCAGTGAATGCCGAGT	-0.892
CAAACTAGGGCAAAGGTCAAAGTCGAGCCAACCA	2.63
CGAACTAGGTCATTGACGGGACAGTGAATAGTAA	0.8
TCTTGTAGATCAACAGGCGGTTAAGAAAGATCGA	0.822
ACTATTAGGTGACTTAGGGCAACCGATACGACGC	0.993
TCTGCTACGTCAGTTGGTCAGCTAACGAGCTGCC	0.236
CTCGAAAGGTCGTGCTCAAGTGAGTATACCAAAC	0.784
TAGCCTAGGTCATTCAGGGGCCAGGATAGAAAGC	-0.519
CCTCGGAGGACAACAGGAGGTGAGAGCTGCCAGA	-1.64
ACAGACAGGTGAGTGAAGGTAATTCAGCTGGACG	-0.584
CTACCAAGGTGAACAAGCTCGTTGATTACTATTC	0.253
TAGCCTAGGTAATGCGGGCCAGTATAGTGTCGGC	-0.721
CCTCGGAGGACAAAAGGAGGTCAGAGCTGCCAGA	-2.13
GCTTGTAGAGCAAGGTTAAGAAAGACTAAGCTAA	-0.41
TCATATAGGTAAAAGGAGAAAGTCGGTGTGGTAA	0.375
TCTAGCAGGCCAGAGGTTCACTCAAGAGGTACGG	-0.88
TCGAGTAGGTTCGGGGCATTCAGAATGGCGTCGA	-0.918
TCTATTAGTTGATTAGGGCAACCTAAACAGCGGA	1.62
ATACCAAAGTGATCGTGAGGTCGTTGATACTAAC	0.857

— the supplement of paper PMC6555819
